Data published in publication PMC5540273 (PLoS ONE, 2017).

Test system: CAMK4
Conditions: concentration: 1 μM, replicates: in singlicate; n = 1
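Note: KINOMEscan kinase panel screen.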

First: COc1cccc(C(=O)Nc2cccc(Oc3ccc4nc(NC(=O)C5CC5)cn4n3)c2)c1
Second: COc1cccc(-c2ccc3c(NC(=O)C4CC4)n[nH]c3n2)c1 [SB-710903]
The “%Inh” value of the first is higher: 8% for the first, 0% for the second.

Cl.Cl.NCC(NC(=O)c1cc(-c2ccccc2)c(-c2ccnc3[nH]ccc23)s1)c1ccccc1 (stereo not shown) [GSK1321561] and Cl.Cl.NCC(NCc1ccc(-c2ccnc3[nH]ccc23)s1)c1ccccc1 (stereo not shown) [GSK1321565] are the same in “%Inh” value: 0% for the first, 0% for the second.

CC(=O)Nc1nc2cnc(Nc3cc(NC(=O)c4cccc(C5(C#N)CC5)c4Cl)ccc3C)nc2s1 and Cc1ccc(C)c(NC(=O)NC2CCN(c3ccnc(Nc4ccc(F)cc4)n3)C2)c1 (stereo not shown) [GSK1379720] are the same in “%Inh” value: 0% for the first, 0% for the second.

COc1cccc(NC(=O)NC2CCN(c3ccnc(Nc4cc(OC)c(OC)c(OC)c4)n3)C2)c1 (stereo not shown) [GSK1379763] and COc1cc(Nc2nccc(N3CCC(NC(=O)Nc4cccc(C(C)=O)c4)C3)n2)cc(OC)c1OC (stereo not shown) [GSK1379753] are the same in “%Inh” value: 0% for the first, 0% for the second.

COc1cc2c(cc1OCCN1CCNCC1)ncc1c3ccc(C#N)cc3[nH]c21 and COCCOCCOc1cc2ncc3c4ccc(C#N)cc4[nH]c3c2cc1OC are the same in “%Inh” value: 0% for the first, 0% for the second.

CSc1cccc2c(-c3ccncn3)c(-c3ccc(F)cc3)nn12 [GW514786] and O=C(Nc1cccc(-c2nn3ncccc3c2-c2ccnc(Nc3ccccc3)n2)c1)c1c(F)cccc1F [GSK198271] are the same in “%Inh” value: 0% for the first, 0% for the second.

Cn1cc(-c2ccc3c(c2)CCN3C(=O)Cc2cccc(Cl)c2)c2c(N)ncnc21 [GSK2606590] and Cn1cc(-c2ccc3c(c2)CCN3C(=O)Cc2cccc(F)c2)c2c(N)ncnc21 [GSK2603358] are the same in “%Inh” value: 0% for the first, 0% for the second.

CCS(=O)(=O)c1ccc(OC)c(Nc2nccc(-c3c(-c4cccc(NC(=O)c5c(F)cccc5F)c4)nn4ncccc34)n2)c1 [GSK326180] and COc1cc(Nc2nccc(-c3c(-c4cccc(NC(=O)c5c(F)cccc5F)c4)nn4ncccc34)n2)cc(OC)c1OC [GSK327238] are the same in “%Inh” value: 0% for the first, 0% for the second.

First: CCn1c(-c2nonc2N)nc2c(C#CC(C)(C)O)ncc(OCCCCN)c21.O=C(O)C(F)(F)F.O=C(O)C(F)(F)F [GSK507274]
Second: CCn1c(-c2nonc2N)nc2c(C#CC(C)(C)O)nc(OC[C@H](N)c3ccccc3)cc21 [GSK943949]
The “%Inh” value of the first is higher: 50% for the first, 0% for the second.

First: O=C(Nc1cccc(-c2nn3ccccc3c2-c2ccnc(Nc3cccc(C(F)(F)F)c3)n2)c1)c1c(F)cccc1F [GSK292658]
Second: COc1cc(Nc2nccc(-c3c(-c4cccc(NC(=O)c5c(F)cccc5F)c4)nn4ccccc34)n2)cc(OC)c1OC [GSK323521]
The “%Inh” value of the first is lower: 0% for the first, 30% for the second.

CN(c1ccc(NC(=O)Nc2cc(C(F)(F)F)ccc2F)cc1)c1ccnc(Nc2ccc(S(N)(=O)=O)cc2)n1 [GW809893] and COC(=O)Nc1nc2ccc(Oc3ccc(NC(=O)Nc4cc(C(F)(F)F)ccc4F)cc3)cc2n1C.Cl [GW692089] are the same in “%Inh” value: 0% for the first, 0% for the second.

COc1cc(Nc2ncc3c(C)nc(-c4cc5ccccc5[nH]4)n3n2)cc(OC)c1OC [GW869516] and Cl.c1ccc(-c2ccc3c(Nc4ccc5[nH]ccc5c4)ccnc3c2)nc1 [GW440138] are the same in “%Inh” value: 0% for the first, 0% for the second.

c1ccc(Oc2ccc(Nc3ccnc4cc(-c5ccc(CNCCN6CCOCC6)o5)ccc34)cc2)nc1 [GW567145] and Cc1ccc(C(=O)Nc2ccc(Nc3ccnc4cc(-c5nccs5)ccc34)cc2O)cc1.Cl [GW494702] are the same in “%Inh” value: 0% for the first, 0% for the second.

Oc1cc(Nc2ccnc3cc(I)ccc23)ccc1F [GW552771] and CC(C)(C)c1ccc2nccc(Nc3cccc(O)c3)c2c1 [GW856795] are the same in “%Inh” value: 0% for the first, 0% for the second.

First: C[C@@H]1CC[C@@H](C(=O)Nc2ccccc2)CN1c1cc(-c2ccc3c(N)n[nH]c3c2)nc(N)n1 [GSK2286062]
Second: Nc1ncc(-c2cccnc2)c2scc(-c3ccc4c(c3)CCN4C(=O)Cc3ccccc3)c12 [GSK683281]
The “%Inh” value of the first is lower: 0% for the first, 1% for the second.

FC(F)(F)c1ccc(/C=C/c2cncnc2Nc2ccc3[nH]c(Cc4ccccc4)nc3c2)cc1 [GW709199] and Fc1ccc(-c2ncn(C3CCNCC3)c2-c2ccnc(Oc3ccc(-c4ccccc4)cc3)n2)cc1 [SB-245391] are the same in “%Inh” value: 0% for the first, 0% for the second.

CCc1ccc(-c2ccc3c(c2)-c2c(cnn2C)S(=O)(=O)N3C)cc1 and COc1cccc(C2=C(Nc3ccc(Cl)c(C(=O)O)c3)C(=O)NC2=O)c1 [SB-390769] are the same in “%Inh” value: 0% for the first, 0% for the second.

First: NCCCC(NC(=O)c1cc(Br)c(-c2ccnc3[nH]ccc23)s1)c1ccccc1.O=C(O)C(F)(F)F.O=C(O)C(F)(F)F (stereo not shown) [GSK1287544]
Second: CC(C)c1nc(-c2cccc(NS(=O)(=O)c3c(F)cccc3F)c2F)c(-c2ccnc(Nc3ccc(N4CCOCC4)nc3)n2)s1 [GSK2008607]
The “%Inh” value of the first is lower: 0% for the first, 65% for the second.

In the case of c1ccc(-c2cnc3nccnn23)cc1 [AH20685], the “%Inh” value is reported as 0%.
